High-throughput results (PubChem BioAssay)
RBX1-CUL1 inh – inhibitors of human ROC1-CUL1 ubiquitin ligase activity. P62877+Q13616. in vitro K48 di-Ub FRET, acceptor:donor ratio, 45 min. inhibition, % at 10 µM. 140,000 tested, 0.6% active; in the data active means inhibition above about 25%
Target sequence (P62877 whole entry, looked up): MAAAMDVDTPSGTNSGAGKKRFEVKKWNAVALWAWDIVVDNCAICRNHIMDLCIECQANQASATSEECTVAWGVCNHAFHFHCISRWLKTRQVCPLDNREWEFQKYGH
Target sequence (Q13616 whole entry, looked up): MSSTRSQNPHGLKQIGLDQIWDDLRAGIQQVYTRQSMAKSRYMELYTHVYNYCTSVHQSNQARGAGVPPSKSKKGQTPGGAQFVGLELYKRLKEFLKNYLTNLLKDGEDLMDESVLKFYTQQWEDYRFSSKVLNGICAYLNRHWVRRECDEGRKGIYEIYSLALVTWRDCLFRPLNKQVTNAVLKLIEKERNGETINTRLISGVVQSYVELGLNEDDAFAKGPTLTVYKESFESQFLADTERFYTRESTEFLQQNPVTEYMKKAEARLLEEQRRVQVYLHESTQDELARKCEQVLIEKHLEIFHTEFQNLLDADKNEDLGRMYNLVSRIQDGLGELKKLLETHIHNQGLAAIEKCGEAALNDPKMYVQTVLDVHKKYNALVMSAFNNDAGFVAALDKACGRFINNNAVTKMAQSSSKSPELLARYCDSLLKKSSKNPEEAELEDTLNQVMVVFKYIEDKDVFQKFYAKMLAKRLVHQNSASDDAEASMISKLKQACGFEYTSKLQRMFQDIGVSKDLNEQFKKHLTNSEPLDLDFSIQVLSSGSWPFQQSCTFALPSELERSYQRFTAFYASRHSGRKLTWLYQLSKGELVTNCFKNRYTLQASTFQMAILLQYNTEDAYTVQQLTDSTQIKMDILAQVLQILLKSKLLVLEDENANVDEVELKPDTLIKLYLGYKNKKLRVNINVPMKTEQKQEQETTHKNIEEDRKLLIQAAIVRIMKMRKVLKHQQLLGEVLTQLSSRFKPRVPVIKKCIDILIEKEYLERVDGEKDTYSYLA
Numbers stand for hits; – = inactive. Only a selection was taken, and hits are over-represented in it overall.

SMILES | RBX1-CUL1 inh
CN1C(=O)N(C)C2(O)c3ccccc3C(=O)C12O (configuration not stated) | –
NN1C(=O)/C(=C/c2ccc(O)c(Br)c2)SC1=S | 50.1
CCOc1cc(/C=C2\C(=O)NC(=O)N(c3ccc(C45CC6CC(CC(C6)C4)C5)cc3)C2=O)c(Br)cc1O | 91.4
O=C(c1cccs1)N1Cc2ccccc2OC(c2ccccc2)C1 (configuration not stated) | –
CN(C)c1ccc(/C=C2/OC(=S)NC2=S)cc1 | 26.3
Cc1ccc(S(=O)(=O)Oc2cc(C)n(C)c(=O)c2)cc1 | –
COc1ccc2c(c1)C(=O)Cc1ccccc1S2 | –
O=C(CCCCCCN1CCN2CCCC2C1)N1c2ccccc2Sc2ccc(Cl)cc21 (configuration not stated) | –
O=C(N/N=C/c1cc([N+](=O)[O-])ccc1O)c1ccc(C(=O)N/N=C/c2cc([N+](=O)[O-])ccc2O)o1 | 98
Cc1[nH]n(-c2ccccc2)c(=O)c1C(c1ccc(-c2ccc(Br)cc2)o1)c1c(C)[nH]n(-c2ccccc2)c1=O | –
CCC1c2c(ccc3ccccc23)OC(=O)C1C(=O)Nc1ccc(C)cc1 (configuration not stated) | –
O=C(NN=C1CCCCCCC1)c1sc2ccccc2c1Cl | –
CC(C)S(=O)(=O)NCc1cccnc1Oc1ccc(F)c(F)c1 | –
CN1CCN([C@@H]2CCN(Cc3cc(CN4CCCC4)cs3)C[C@H]2O)CC1 | –
CCOc1ccc(S(=O)(=O)Oc2cccc3ccccc23)cc1 | –
CCOC(=O)C1(Cc2cccc(Cl)c2)CCCN(Cc2cnc[nH]2)C1 (configuration not stated) | –
COc1cc(C(C2C(=O)Oc3ccc(C)cc3C2=O)C2C(=O)Oc3ccc(C)cc3C2=O)cc(OC)c1OC (configuration not stated) | –
FC(F)(F)c1cc(-c2cccs2)nc2sc3c(=S)nc[nH]c3c12 | –
O=S(=O)(Cc1ccc(Br)cc1)NCc1ccncc1 | –
CC(C)CC1NC(=O)C(O)(C(F)(F)F)NC1=O (configuration not stated) | –
O=C1S/C(=C\c2cc(Cl)c(O)c(Cl)c2)C(=O)N1c1ccc(Cl)cc1 | –
CC1=CC(C)=C2C=CC(=O)C(=O)C2O1 (configuration not stated) | 99
Cc1cc(O)c(NC(=O)c2ccc(Cl)c([N+](=O)[O-])c2)cc1C | –
CC(C)c1nc2cccnc2n1C1CCN(C(=O)C2CCCCN2C)CC1 (configuration not stated) | –
Cc1c(C=C2C(=O)NC(=S)NC2=O)c2ccccc2n1CC(=O)NCc1ccco1 | 62
SMILES | RBX1-CUL1 inh
Cc1[nH]n(-c2ccccc2)c(=O)c1/C=N/NC(=O)Cc1ccc(Br)cc1 | –
CN(CC(O)COc1ccccc1CNC1CCOCC1)C1CCCCC1 (configuration not stated) | –
CC1(C)CC(NC(=O)C2CCCC2)CC(C)(CNC(=O)C2CCCC2)C1 (configuration not stated) | –
O=C1/C(=C\c2cnn(-c3ccccc3)c2)CCC/C1=C/c1cnn(-c2ccccc2)c1 | –
O=C1/C(=C\c2ccccc2)CCC/C1=C\c1ccccc1 | –
Cc1ccccc1OCC(=O)Nc1nnc(COc2ccccc2Cl)s1 | –
Cc1cc2c(=O)oc(-c3cccc4ccccc34)nc2s1 | –
CCOc1ccc(N=C2S/C(=C\c3cc(Cl)c(OCC(=O)O)c(OC)c3)C(=O)N2CC)cc1 | 94
C=CCn1c(CNc2cccc3ccccc23)nnc1SC(C)C(=O)N/N=C/c1ccc(OC)cc1OC (configuration not stated) | 42
c1ccc2c(c1)ccc1nsnc12 | –
Cc1ccc(C2=C/C(=C\c3c(Cl)cccc3Cl)C(=O)O2)cc1 | –
Cc1cc(C(=O)NCCN2CCOCC2)c(C)o1 | –
C=CCN1C(=O)S/C(=C/c2cccn2-c2ccc(Br)cc2)C1=O | –
CCOc1cc(CNc2ccc(O)cc2)cc(Br)c1OCc1cccs1 | 75
Cn1cccc1/C=C1/C(=O)ON=C1c1ccccc1 | –
Cc1cccc(/C=C2/C(=N)N3N=C(c4ccccc4Cl)SC3=NC2=O)c1 | –
COc1cc(/C=C2\SC(=S)N(c3cccc(C(F)(F)F)c3)C2=O)ccc1OCC(=O)O | –
CCC(=O)N1c2ccccc2-c2nnc(SC)nc2OC1c1ccc(C(F)(F)F)cc1 (configuration not stated) | –
CCOc1cc(Br)c(C2NC(=S)N=C(C)C2C(C)=O)cc1OCC (configuration not stated) | –
Cc1cc(C)c2c(=O)c(C=C3C(=O)c4ccccc4C3=O)coc2c1 | –
CCN(CC)CN1C(=O)S/C(=C/c2ccc(N(CC)CC)cc2)C1=O | –
Cc1cc(C)cc(N2C(=O)NC(=O)/C(=C\c3ccc(Br)o3)C2=O)c1 | 94
O=C1Oc2ccccc2C(=O)C1Sc1ccc(Cl)cc1 (configuration not stated) | –
CCOc1cc(C2C(C(=O)c3cc4ccccc4o3)C(=O)C(=O)N2c2nnc(SCc3ccccc3Cl)s2)ccc1O (configuration not stated) | 33
COC(=O)C1C(C)=NC2=C(C(=O)CC(C)(C)C2)C1c1ccccc1Cl (configuration not stated) | –
SMILES | RBX1-CUL1 inh
C=CCOc1ccc(/C=C2\SC(=S)N(c3ccc(OC)cc3)C2=O)cc1OCC | –
Oc1ccc(NCc2ccccc2OCc2ccccc2)cc1 | –
CCCCCCCCCOc1ccc(C#CC(=O)O)cc1 | 99
CCC1CCc2c(sc(NC(=O)c3cc(-c4ccco4)nc4ccccc34)c2C(N)=O)C1 (configuration not stated) | 43
O=C(O)COc1ccc(Br)cc1/C=C1\SC(=O)N(Cc2ccc(F)cc2)C1=O | –
N=C1/C(=C/c2ccc(-c3ccccc3)o2)C(=O)N=C2SC(C(F)(F)F)=NN12 | 60
Cn1cccc1/C=N/Nc1nncc(-c2ccccc2)n1 | –
CCCOC(=O)c1cc(-c2ccc(/C=C3/C(=O)NN(c4ccc(CC)cc4)C3=O)o2)ccc1Cl | –
Cc1ccc2nc(=S)n(C(=O)c3ccc(Cl)cc3)n2c1 | –
CCOc1cc(C2C(C(=O)c3cc4ccccc4o3)C(=O)C(=O)N2Cc2ccco2)ccc1O (configuration not stated) | –
COCc1ccc(CN2CCCC(N3CCC(CO)CC3)C2)o1 (configuration not stated) | –
CC(=O)N[C@@H]1c2ccccc2C2(CCN(C(=O)c3cccc(F)c3F)CC2)[C@H]1OCc1ccccc1 | –
O=C1CC(c2ccccc2Br)Sc2ccccc2N1 (configuration not stated) | –
COC(=O)CCC(=O)N1CCC(C2CCN(Cc3ccc(Cl)cc3)C2)CC1 (configuration not stated) | –
CC(=O)C(C(C)=O)C1=C(Br)C(=O)C(=O)c2c(C(=O)c3ccccc3)coc21 | –
N=C1CC(=O)N=C(SCC(=O)Nc2ccccc2)N1CCc1ccccc1 | –
O=C1c2ccc(-c3nc4ccccc4c(=O)o3)cc2C(=O)N1c1cccc2ccccc12 | –
COc1ccc(CC2=NC(=O)N(CC(=O)Nc3cccc(C)c3)C2=O)cc1O | –
Nc1cc(S(=O)(=O)O)c(N)c2ccc(S(=O)(=O)O)cc12 | 101
O[C@@H]1CCN(c2nncc(-c3ccc(C4CCCCC4)cc3)n2)C1 | –
N=C1/C(=C/c2cn(Cc3ccccc3F)c3ccccc23)C(=O)N=C2SC(c3ccccc3Cl)=NN12 | –
Cc1ccc2c(c1)C(C)CC(C)(C)N2C(=O)CSc1nc(C)cc(C)n1 (configuration not stated) | –
COc1ccccc1C1NC(=S)N=C(C)C1C(N)=O (configuration not stated) | –
